Compounds with a hit are over-represented: about 3.5% of the library has one in this group of screens.
mHTT-CaM PPI inh – mutant huntingtin-calmodulin interaction inhibitors – biochemical, AlphaScreen, primary screen | inhibition, % at 15 µM | AlphaScreen His-mHTT/GST-CaM binding, luminescence | P42858 | 190,000 compounds, 3.6% hits;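 also: 0% = both proteins with DMSO and 100% = one protein alone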
Pf apPOL block – Pf-apPOL inhibitors, biochemical, fluorescence; Plasmodium falciparum apicoplast DNA polymerase (apPOL); Recombinant Pf-apPOL, molecular beacon fluorescence, 1.5 h; inhibition, % at 10 µM; 210,000 compounds, 0.25% hits; AID 1794808, 2022
Numbers without * were called inactive; x = not tested or not shown. Rule as the data show it: active = inhibition above about 50%; inactive = the rest.

SMILES	mHTT-CaM PPI inh	Pf apPOL block
COc1cc(C=Nc2ccc(NC(C)=O)cc2)cc(OC)c1OC	-1	2
Cc1ccc(OCC(=O)Nc2ccc(F)cc2)cc1	-12	2
COc1cc(NC(=O)CCN2C(=O)c3ccccc3C2=O)c(C(=O)O)cc1OC	-5	-2
CC1CCC2(CC1)C(C#N)=C1SC3CCCCC3(O)N1C(=O)C2C#N (stereo not drawn)	-1	-3
CC(C)(C)c1cc(N)nc(N)n1	x	-1
COc1ccc(C(=O)CSc2nnc(-c3ccco3)c(-c3ccco3)n2)cc1	95*	-2
CCCOc1ccc(-c2nc3s/c(=C\c4ccccc4)c(=O)n3n2)cc1	1	2
CCN(C(=O)c1ccc2[nH]c3c(c2c1)CN(C(C)=O)CC3)c1cccc(C)c1	84*	-4
COc1ccc(CN=Cc2[nH]c3ccc(Br)c(Cl)c3c2O)cc1	69*	5
O=C(C1CCCC1)N1CCN(c2nc(CN3CCCCCC3)cs2)CC1	16	4
COc1ccc(NC(=O)N(CCCN2CCOCC2)Cc2cccnc2)c(OC)c1	-1	68*
Cc1ccc(C2C(CN3CCOCC3)=C(c3ccccc3)Oc3ccccc32)cc1 (stereo not drawn)	25	0
O=C(/C=C/c1ccc(-c2ccc([N+](=O)[O-])cc2)o1)c1ccco1	13	8
CNC(=O)c1c(N=Cc2ccccc2O)sc2c1CCCC2	61*	6
COc1cc(Cl)cc(/C=C2\C(=O)Nc3ccc(Br)cc32)c1OC	57*	-3
Cc1ccc2nc(-c3cc(N=Cc4ccc([N+](=O)[O-])cc4)ccc3O)[nH]c2c1	55*	1
COc1ccc(S(=O)(=O)Nc2ccccc2C(=O)NC2CCCCC2)cc1	-2	-2
Nc1ncnc(NCCc2ccc(S(N)(=O)=O)cc2)c1[N+](=O)[O-]	3	2
CCOc1ccc(CCNc2ncnc3c2nc2n3CCCC2)cc1OCC	4	0
O=C(CSc1nnc(-c2ccccc2)c(-c2ccccc2)n1)N1CCCCC1	13	-3
O=C(NCc1ccccc1)N1CCC(n2c(-c3ccoc3)nc3cccnc32)C1 (stereo not drawn)	8	1
O=C(Cc1ccccc1)NC1CCCCCC1	-5	-4
CCOc1cc2c(c([N+](=O)[O-])c1)NC(C(C)C)C1CC=CC21 (stereo not drawn)	73*	1
O=S(=O)(c1ccc(F)cc1F)N1CCC(c2noc(-c3ccc(F)cc3)n2)CC1	-8	-1
COc1ccc(C2=NNC(c3ccc(Br)cc3)C2)c(O)c1 (stereo not drawn)	47	-7
SMILES	mHTT-CaM PPI inh	Pf apPOL block
COc1ccc(C(=O)N2CCN(c3ccccc3)CC2)nn1	-9	14
O=C(CSc1ccc(-c2ccccn2)nn1)Nc1ccc(F)c(F)c1	99*	-6
O=C(NCCC1=CCCCC1)C1CCN(c2nc3cccnc3s2)CC1	-5	3
Cc1c(C(=O)N2CCCCCC2)oc2ccc(S(=O)(=O)N3CCCCC3)cc12	8	-8
O=C(c1cccc(Br)c1)N1CCC(n2c(-c3ccoc3)nc3cccnc32)C1 (stereo not drawn)	55*	-1
Cc1ccc(C)c(N2CCN(C(=O)c3cn4c(n3)CCCC4)CC2)c1	51*	-5
O=[N+]([O-])c1ccc(-n2cnc3ccccc32)nc1	7	2
COc1cc(OC)c(OC)cc1/C=C1/CCC/C(=C\c2cc(OC)c(OC)cc2OC)C1=O	64*	-1
O=C1c2ccccc2C(=O)c2c1ccc(C(=O)N1CCN(c3ccccn3)CC1)c2NCCO	78*	-2
O=C(Nc1ccc2c(c1)OCCO2)N1CCC(N2CCN(Cc3ccccc3)C2=O)CC1	-3	-2
COc1ccc(CN=Cc2ccc(NC(C)=O)cc2)cc1	x	7
Cc1cccc2c(=O)n(C)c(CCC(=O)NCc3cc(F)ccc3F)nc12	-11	1
O=C(c1ccco1)N1CCCC2(CC(c3ccc(Cl)cc3)=CO2)C1 (stereo not drawn)	-15	-6
CN(C)C(=O)c1cccc2c1NC(c1ccc(Br)cc1)C1CC=CC21 (stereo not drawn)	64*	-38
CC(=O)Nc1c2ccc([N+](=O)[O-])cc2n2c(C)nc3ccc(Cl)cc3c12	-2	-5
O=C(Nc1ccc(Nc2ccc(-n3cccn3)nn2)cc1)c1ncccn1	91*	-1
COc1ccc(S(=O)(=O)N2CCC(c3noc(-c4cccc(F)c4)n3)CC2)cc1OC	1	-3
O=C1CN(C(=O)c2ccc(F)cc2)C(c2ccc(F)cc2)c2cc(F)ccc2N1 (stereo not drawn)	3	-10
COc1cccc(C=C2Oc3cc(OCC=C(C)C)ccc3C2=O)c1	-6	-3
O=C1NN(c2ccc(Cl)c(Cl)c2)C(=O)/C1=C/c1ccc(-c2ccc3c(c2)COC3=O)o1	60*	56*
CCSc1ccccc1C(=O)Nc1cccc2ccc(-n3ccnc3)nc12	82*	-3
O=[N+]([O-])c1cccc(-c2csc(N=Nc3c(O)[nH]c4ccc(Br)cc34)n2)c1	x	1
Cc1cc(F)ccc1NC(=O)c1cc(C(C)C)n2nccc2n1	-13	-1
O=C(Nc1nc2ccccc2s1)C1CC(=O)N(c2ccc(Br)cc2)C1 (stereo not drawn)	60*	1
Cn1ccc(-c2ccnc(NN)n2)n1	99*	x
SMILES	mHTT-CaM PPI inh	Pf apPOL block
COc1ccc(NC(C)=O)c(NC(=S)Nc2ccccc2Cl)c1	x	-1
COc1ccc(C2CC(O)(c3ccccc3)Oc3cc(C)c(Cl)c(C)c32)cc1 (stereo not drawn)	89*	-3
COc1ccc(C2C3C(=O)NC(=O)C3ON2c2ccc(Cl)cc2)cc1 (stereo not drawn)	19	-4
COc1ccccc1N/C(C)=C/C(=O)c1ccccc1	22	-4
CCN(CC)CCC(c1ccc2c(c1)OCO2)c1c(OC)cc(OC)c2c(C)cc(=O)oc12 (stereo not drawn)	30	-14
CCOC1=NN(c2ccc([N+](=O)[O-])cc2)C(=O)/C1=C/c1ccccc1OC	23	-2
Cc1ncnc2c1CCC(=O)N2CC1CCCCC1	-12	9
CC(=O)C1=C(C)NC(SCC(=O)c2cccc([N+](=O)[O-])c2)=C(C#N)C1c1cccc(C)c1 (stereo not drawn)	62*	-11
COc1ccc(NC(=O)C2CCN(c3cc(N4CCCCC4)ncn3)CC2)cc1OC	22	-9
COc1ccccc1NC(=O)c1ccnc(N2CCNC(c3ccccc3)C2)c1 (stereo not drawn)	4	1
O=S(=O)(NCCSC1CCCCC1)c1ccc2c(c1)OCCO2	-4	3
O=C(NCCc1cccs1)c1cnn2c3c(cnc12)CCCC3	1	2
O=C(NC1CCCC1)N1CCC2(CC1)Nc1cc(F)ccc1-n1cccc12	29	-5
COC(=O)c1cnc2nc(C)ccc2c1Nc1ccc(Cl)cc1	62*	-8
CCOc1ccc(Nc2nc(-c3ccccn3)cs2)cc1	99*	-3
O=C(Nc1nnc(C2CC(=O)N(c3ccc(F)cc3)C2)o1)c1cccc(Cl)c1 (stereo not drawn)	35	2
CN(C)CCCN(C(=O)C1=COCCO1)c1nc2ccc(Br)cc2s1	23	-16
N#CC(=Cc1[nH]c2ccccc2c1O)C(N)=NC1CCCCC1	92*	0
Cc1cccc2nnc(N3CCCN(C(=O)c4cccs4)CC3)n12	-1	1
Cc1cc(OCC(=O)NCC2CCCO2)cc(C)c1Br (stereo not drawn)	0	-5
CS(=O)(=O)N(Cc1ccccc1Cl)c1ccc(C(N)=O)cc1	-5	-4
Cc1cc(C)c(NC(=O)CSc2nnnn2-c2c(C)cc(C)cc2C)c(C)c1	-1	-8
Cc1nc2c(C(=O)NCCc3ccccc3)c[nH]n2c(=O)c1Cl	16	-9
Cc1ccccc1-c1cc2c(c3c1ccn3C)C1CCC2O1 (stereo not drawn)	31	-4
